From PubChem BioAssay (NCATS)

Assay: High-throughput drug toxicity screening in the BPDCN cell line Gen2.2 (AID 1224824)
Conditions: Gen2.2 BPDCN cells; at 45.8 µM (top of the series) unless noted
Text: Blastic plasmacytoid dendritic cell neoplasm (BPDCN) is a rare, aggressive and largely incurable hematologic malignancy originating from plasmacytoid dendritic cells (pDCs). Although an initial response to chemotherapy is common, BPDCN prognosis is extremely poor and most patients relapse with drug-resistant disease leading to a median overall survival of ~1 year after diagnosis. To explore novel potential therapeutic strategies in BPDCN, we performed a high-throughput drug toxicity screening in BPDCN cell liens, using of a library of 1,912 small molecules, enriched for compounds that are either approved or in early stages of development for cancer therapy.
A total of 500 exponentially growing Gen2.2 cells were seeded per well in 5 uL of media (RPMI + Glutamine, without phenol red plus10% FBS and 1X Pen/Strep) into 1536-well solid white high base tissue culture treated Greiner One Bio Plates (789173-F), using a multidrop combi dispenser and a small sterile cassette. Compounds and controls totaling 23nL per well (negative control DMSO and positive control 9.2 uM Bortezomib-final) were immediately added to the plates using a 1536 head pin tool from Kalypsys. The plates were then covered with stainless steel gasket lids from Kalypsys and incubated for 48 hours at 37C under 95% relative humidity with 5% CO2. After 48 hours, the plates were removed and allowed to reach room temperature before 3 uL of Cell Titer Glo reagent (Promega) were added using an Aurora Flying Reagent Dispenser Bioraptor. The plates were then spun at 1000 rpms to remove bubbles and incubated for 15 minutes at room temperature before reading on a ViewLux using a luminescent filter with a 10 second exposure. The relative luciferase units were used to calculated percent activity using DMSO as 100% and Bortezomib as 0%.

Compound	cell viability, % of control (lower = more cytotoxic)
Cn1c(=O)c2c(ncn2CC(O)CO)n(C)c1=O (stereo not given)	104%
CCOC(=O)c1ccc(C#Cc2ccc3c(c2)C(C)(C)CCS3)nc1	379%
CCCCCCNC(=O)n1cc(F)c(=O)[nH]c1=O	106%
CCn1cc(C(=O)O)c(=O)c2cc(F)c(N3CCNCC3)cc21	113%
CC1=CC(=O)c2ccccc2C1=O	2.97%
COc1cc(NS(=O)(=O)c2ccc(N)cc2)nc(OC)n1	129%
O=S(=O)(O)CCS	25.9%
CO[C@@]12[C@H](COC(N)=O)C3=C(C(=O)C(C)=C(N)C3=O)N1C[C@@H]1N[C@@H]12	2.55%
CC(C)C[C@H](NC(=O)[C@H](CCc1ccccc1)NC(=O)CN1CCOCC1)C(=O)N[C@@H](Cc1ccccc1)C(=O)N[C@@H](CC(C)C)C(=O)[C@@]1(C)CO1	5.77%
C#CCN[C@@H]1CCc2ccccc21	153%
CCn1cc(C(=O)O)c(=O)c2cc(F)c(N3CCNCC3)nc21	194%
COc1cc2ncnc(Nc3cccc(Cl)c3)c2cc1OC	115%
Nc1nc(N)c2nc(CNc3ccc(C(=O)NC(CCC(=O)O)C(=O)O)cc3)cnc2n1 (stereo not given)	23.1%
O=C(N[C@H](CO)[C@H](O)c1ccc([N+](=O)[O-])cc1)C(Cl)Cl	136%
O=c1cc(O)c(Cl)c[nH]1	246%
CCN(CC)CCn1c(=O)c(Cc2ccc(OC)cc2)nc2ccccc21	115%
CC[C@H](C)C(=O)O[C@H]1C[C@@H](C)C=C2C=C[C@H](C)[C@H](CC[C@@H]3C[C@@H](O)CC(=O)O3)[C@H]21	8.11%
C[C@@H](CN1CC(=O)NC(=O)C1)N1CC(=O)NC(=O)C1	147%
COc1ccc2c(c1)c(CC(=O)OCC(=O)O)c(C)n2C(=O)c1ccc(Cl)cc1	144%
CNCC[C@H](Oc1cccc2ccccc12)c1cccs1	8.39%

Compound	cell viability, % of control (lower = more cytotoxic)
CCC(C)(C)c1ccc(CC(C)CN2C[C@@H](C)O[C@@H](C)C2)cc1 (stereo not given in full)	129%
COc1ccc(-c2ccc3cc(C(=O)O)ccc3c2)cc1C12CC3CC(CC(C3)C1)C2	521%
COc1cnc(NS(=O)(=O)c2ccc(N)cc2)nc1	32.7%
COC(=O)Nc1nc2ccc(S(=O)c3ccccc3)cc2[nH]1 (stereo not given)	86.3%
Cc1oc(=O)oc1CN1CCN(c2cc3c(cc2F)c(=O)c(C(=O)O)c2n3C(C)S2)CC1 (stereo not given)	162%
CNC1CCCN(c2c(F)cc3c(=O)c(C(=O)O)cn(C4CC4)c3c2OC)C1 (stereo not given)	106%
O=c1oc2c(O)c(O)cc3c(=O)oc4c(O)c(O)cc1c4c23	225%
CC(C)C1CCC(C(=O)N[C@H](Cc2ccccc2)C(=O)O)CC1 (stereo not given in full)	139%
O=NN(CCCl)C(=O)NC1CCCCC1	110%
Cn1nnc2c(C(N)=O)ncn2c1=O	79.7%
CC(=O)Oc1ccccc1C(=O)Nc1ncc([N+](=O)[O-])s1	73% [at 92.2 µM]
OCc1ccc(-c2nn(Cc3ccccc3)c3ccccc23)o1	199%
CC(C)OC(=O)C(C(=O)OC(C)C)=C1SC=CS1	159%
Cc1noc(NS(=O)(=O)c2ccc(N)cc2)c1C	138%
CCOC(=O)[C@H](CCc1ccccc1)N[C@H]1CS[C@H](c2cccs2)CN(CC(=O)O)C1=O	189%
CC(C)(Sc1cc(C(C)(C)C)c(O)c(C(C)(C)C)c1)Sc1cc(C(C)(C)C)c(O)c(C(C)(C)C)c1	48.3%
CCOC(=O)c1ccc(OC(=O)CCCCCN=C(N)N)cc1	186%
CCN1CCCC1CNC(=O)c1cc(S(N)(=O)=O)ccc1OC (stereo not given)	128%
COc1cc2nc(N3CCCN(C)CC3)nc(NC3CCN(Cc4ccccc4)CC3)c2cc1OC	9.38%
CCC(=O)O[C@]1(C(=O)SCF)[C@H](C)C[C@H]2[C@@H]3C[C@H](F)C4=CC(=O)C=C[C@]4(C)[C@@]3(F)[C@@H](O)C[C@@]21C	84.3%
